# mHTT CaM bind: inhibitors of human mutant huntingtin-calmodulin interaction; AID 1671202; AlphaScreen His-mHTT/GST-CaM binding, luminescence; hit rate 3.6% among 190,000; P42858; inhibition, % at 15 µM;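 further: 0% = both proteins with DMSO and 100% = one protein alone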
# Target sequence (P42858 whole entry, looked up, stated change not applied): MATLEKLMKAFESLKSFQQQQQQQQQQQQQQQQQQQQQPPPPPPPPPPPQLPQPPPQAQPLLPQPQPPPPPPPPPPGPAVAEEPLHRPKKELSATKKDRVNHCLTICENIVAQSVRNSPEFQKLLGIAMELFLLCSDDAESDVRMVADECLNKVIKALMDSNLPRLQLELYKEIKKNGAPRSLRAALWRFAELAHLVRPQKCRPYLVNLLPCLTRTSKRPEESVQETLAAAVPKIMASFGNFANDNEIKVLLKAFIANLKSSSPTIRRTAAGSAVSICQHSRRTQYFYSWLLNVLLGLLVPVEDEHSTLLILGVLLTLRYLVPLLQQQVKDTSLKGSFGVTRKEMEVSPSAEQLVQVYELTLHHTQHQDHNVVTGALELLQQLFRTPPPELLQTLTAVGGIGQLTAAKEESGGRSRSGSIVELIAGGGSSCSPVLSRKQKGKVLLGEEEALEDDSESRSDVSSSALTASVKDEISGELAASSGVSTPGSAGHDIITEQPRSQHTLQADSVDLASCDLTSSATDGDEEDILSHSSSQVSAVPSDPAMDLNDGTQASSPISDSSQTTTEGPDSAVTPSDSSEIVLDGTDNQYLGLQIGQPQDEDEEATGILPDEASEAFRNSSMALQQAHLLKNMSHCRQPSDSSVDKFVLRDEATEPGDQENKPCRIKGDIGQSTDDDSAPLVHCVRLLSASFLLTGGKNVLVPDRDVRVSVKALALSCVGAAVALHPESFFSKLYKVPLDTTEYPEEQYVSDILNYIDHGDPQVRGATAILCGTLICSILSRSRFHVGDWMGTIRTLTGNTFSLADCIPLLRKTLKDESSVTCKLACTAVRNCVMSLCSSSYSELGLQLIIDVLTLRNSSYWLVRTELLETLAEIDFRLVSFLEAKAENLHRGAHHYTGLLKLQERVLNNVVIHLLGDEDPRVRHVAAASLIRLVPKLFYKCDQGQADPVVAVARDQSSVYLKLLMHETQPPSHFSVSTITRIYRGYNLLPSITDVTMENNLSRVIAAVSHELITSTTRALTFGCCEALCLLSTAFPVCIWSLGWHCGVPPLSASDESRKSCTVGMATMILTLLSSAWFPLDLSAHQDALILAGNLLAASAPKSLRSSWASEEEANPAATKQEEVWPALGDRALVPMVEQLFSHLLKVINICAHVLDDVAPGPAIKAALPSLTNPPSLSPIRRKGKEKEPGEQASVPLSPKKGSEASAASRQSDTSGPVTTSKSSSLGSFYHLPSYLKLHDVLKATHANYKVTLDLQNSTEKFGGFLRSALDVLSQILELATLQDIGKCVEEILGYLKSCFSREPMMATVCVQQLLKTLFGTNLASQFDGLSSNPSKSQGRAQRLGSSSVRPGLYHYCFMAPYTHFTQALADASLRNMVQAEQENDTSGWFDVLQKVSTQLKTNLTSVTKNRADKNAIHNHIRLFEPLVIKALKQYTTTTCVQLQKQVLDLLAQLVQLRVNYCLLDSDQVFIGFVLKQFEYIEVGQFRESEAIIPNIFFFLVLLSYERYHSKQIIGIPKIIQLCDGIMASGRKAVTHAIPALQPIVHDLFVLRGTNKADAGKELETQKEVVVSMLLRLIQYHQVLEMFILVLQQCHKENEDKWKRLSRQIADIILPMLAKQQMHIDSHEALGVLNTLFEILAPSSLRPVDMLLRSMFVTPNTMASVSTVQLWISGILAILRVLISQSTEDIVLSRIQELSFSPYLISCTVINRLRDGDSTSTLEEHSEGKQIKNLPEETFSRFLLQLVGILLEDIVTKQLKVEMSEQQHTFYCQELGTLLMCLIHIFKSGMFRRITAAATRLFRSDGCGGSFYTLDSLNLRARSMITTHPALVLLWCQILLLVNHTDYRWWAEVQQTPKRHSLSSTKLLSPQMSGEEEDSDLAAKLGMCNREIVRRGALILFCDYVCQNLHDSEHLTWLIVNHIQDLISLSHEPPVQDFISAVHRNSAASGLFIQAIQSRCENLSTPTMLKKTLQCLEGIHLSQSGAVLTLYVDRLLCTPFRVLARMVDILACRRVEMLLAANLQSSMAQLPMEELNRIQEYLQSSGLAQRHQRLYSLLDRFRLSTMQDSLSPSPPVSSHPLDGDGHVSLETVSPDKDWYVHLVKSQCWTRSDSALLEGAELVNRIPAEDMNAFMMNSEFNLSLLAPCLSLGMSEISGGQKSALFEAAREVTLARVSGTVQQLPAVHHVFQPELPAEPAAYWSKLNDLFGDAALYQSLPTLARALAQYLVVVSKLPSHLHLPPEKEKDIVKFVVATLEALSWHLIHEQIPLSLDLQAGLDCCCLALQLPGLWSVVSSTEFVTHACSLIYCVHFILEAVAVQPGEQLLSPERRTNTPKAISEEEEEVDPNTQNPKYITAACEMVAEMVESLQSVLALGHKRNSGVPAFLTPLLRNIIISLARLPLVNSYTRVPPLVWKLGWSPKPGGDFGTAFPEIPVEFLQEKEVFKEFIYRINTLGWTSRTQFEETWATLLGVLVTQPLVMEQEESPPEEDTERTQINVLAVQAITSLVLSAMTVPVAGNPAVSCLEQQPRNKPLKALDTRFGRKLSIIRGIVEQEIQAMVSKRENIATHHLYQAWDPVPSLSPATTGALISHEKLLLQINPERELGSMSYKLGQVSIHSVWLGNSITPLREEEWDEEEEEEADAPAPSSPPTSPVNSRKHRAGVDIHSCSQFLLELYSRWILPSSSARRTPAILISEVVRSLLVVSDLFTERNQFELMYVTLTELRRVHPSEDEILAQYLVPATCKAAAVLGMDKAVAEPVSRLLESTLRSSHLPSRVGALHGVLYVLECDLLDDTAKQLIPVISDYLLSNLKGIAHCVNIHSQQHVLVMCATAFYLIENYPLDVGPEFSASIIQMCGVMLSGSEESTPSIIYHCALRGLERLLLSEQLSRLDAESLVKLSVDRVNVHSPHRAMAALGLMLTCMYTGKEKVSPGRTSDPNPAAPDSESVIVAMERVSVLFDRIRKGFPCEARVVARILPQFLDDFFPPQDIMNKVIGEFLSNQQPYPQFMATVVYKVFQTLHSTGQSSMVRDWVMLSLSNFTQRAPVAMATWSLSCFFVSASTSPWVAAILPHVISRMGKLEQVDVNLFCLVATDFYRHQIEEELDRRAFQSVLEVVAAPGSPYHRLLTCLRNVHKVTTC
# Pf apPOL block: Pf-apPOL DNA polymerase inhibition; Recombinant Pf-apPOL, molecular beacon fluorescence, 1.5 h; inhibition, % at 10 µM; hit rate 0.25% among 210,000
# Active calls of the source: *; . = no result given. The full list was thinned out, with hits kept by preference. No stated cut-off is given here; in the data, active means inhibition above about 50%; inactive means the rest.
SMILES,mHTT CaM bind,Pf apPOL block
CC(=O)c1ccc2[nH]c3ccccc3c2c1,-4,3
O=[N+]([O-])c1ccc(O)c(C2Oc3ccccc3C3CC(c4cccs4)=NN32)c1 (centres undefined),62*,3
O=C(Nc1nc(-c2cc3ccccc3oc2=O)cs1)c1ccc(F)cc1,-1,-2
COc1ccccc1CNC(=O)C1CC(=O)N(CCc2ccccc2)C1 (centres undefined),-3,-3
CC1Cc2ccccc2N1C(=O)c1ccc2nc(N3C(=O)CCC3=O)sc2c1 (centres undefined),52*,-5
Cc1ccc(-c2cc(=O)n(CC(=O)Nc3ccc(Cl)cc3)[nH]2)cc1,14,-3
Cc1cc(NC(=O)c2cccc([N+](=O)[O-])c2)no1,-6,-3
Cn1ccc2c(N3CCCC3)cc3c(c21)C1CCC3C1 (centres undefined),25,1
Oc1cccc(CN2CCCn3cccc3C2c2ccc(F)cc2)c1O (centres undefined),98*,2
Cc1noc(C2CN(C(=O)Nc3ccccc3C)CC23CCOCC3)n1 (centres undefined),3,4
Cc1ccc(NC(=O)c2ccc(-c3ccc(F)cc3)nc2)cc1,-7,-2
CCCCN(C)CCNC(=O)CN1C(=O)/C(=C/c2cccc(Cl)c2)Sc2ccccc21,19,-15
Fc1ccc(CN2CCc3nc(N4CCN(c5ccccc5)CC4)ncc3C2)cc1F,100*,5
CCN(CC)CCCNC(=O)c1nn2c(c1Cl)NC(c1cccs1)CC2C(F)(F)F (centres undefined),4,-3
O=C(NCCc1c[nH]c2ccccc12)C(c1ccccc1)n1cccc1 (centres undefined),96*,2
COc1ccc(C=C2SC(=S)N(C(C(=O)O)C(C)C)C2=O)cc1 (centres undefined),3,-55
COc1cc(/C=C2/C(=O)N(c3ccc(Cl)c(C(=O)O)c3)N=C2C)c([N+](=O)[O-])cc1OC,-2,-4
O=C(NC(Nc1ccc(Br)cc1)C(Cl)(Cl)Cl)c1ccc(F)cc1 (centres undefined),87*,-3
CCN1CCN(Cc2c(O)ccc3c2OC(=Cc2cccc(C)c2)C3=O)CC1,26,-16
CC1CCc2cc(F)cc3c(O)c(C(=O)NCCCN(C)C)c(=O)n1c23 (centres undefined),99*,-66
CCc1n[nH]c(CC)c1NC(=O)C(C)C,22,2
Cc1cc(N2Cc3ccccc3C2)ccc1C=O,82*,3
O=C1S/C(=C\c2ccc(O)cc2)C(=O)N1CNc1ccc(I)cc1,25,-5
O=C(c1ccccc1)N1CCCC2(CC(c3ccc(Cl)cc3)=CO2)C1 (centres undefined),100*,0
CCOc1ccc(CN2CCc3nc(N4CCN(CC)CC4)ncc3C2)cc1OCC,20,-4
SMILES,mHTT CaM bind,Pf apPOL block
COc1ccc(C2C3=C(CCCC3=O)Nc3nc(SCc4ccccc4Cl)nn32)cc1 (centres undefined),1,0
CN(C)c1ccc(-c2nc3ccc(N)cc3[nH]2)cc1,56*,-74
CCC(=O)NC(c1ccc(C(C)C)cc1)c1cc([N+](=O)[O-])c2cccnc2c1O (centres undefined),100*,-8
CCOc1cc(C=C2C(=O)c3ccccc3C2=O)cc(I)c1O,58*,-9
Fc1ccccc1CN1CCc2nc(N3CCN(c4ccccc4)CC3)ncc2C1,34,4
COc1cccc(/C=C2/SC(=Nc3cc(C)cc(C)c3)NC2=O)c1O,52*,4
Nc1nc(SCC(=O)Nc2nccs2)[nH]c(=O)c1NC(=O)c1cccs1,4,2
Cc1nc2cc(NC(=O)c3ccc(S(=O)(=O)N(C)CC4CCCO4)cc3)ccc2s1 (centres undefined),13,-11
C[C@@]12CCC=C[C@H]1[C@H](c1ccc(Br)cc1F)N(Cc1ccccc1)C2=O,90*,-4
O=C(Nc1ccc(N2CCCC2)cc1)C(Cl)(Cl)Cl,74*,-9
Cc1ccc(C)c(CNc2ccc3[nH]ncc3c2)c1,75*,0
COc1ccc(C(=O)N2CCCC2c2nc(-c3cccc(C)c3)no2)cc1OC (centres undefined),9,2
O=C1Cc2ccccc2C1=C1Cc2ccccc2C1,.,12
Cc1cccc(N2C=C(C(=O)N3CCCC3)S(=O)(=O)c3ccc(F)cc32)c1,5,-3
O=C(NC1CCCC1)c1csc(Nc2ccc(F)c(F)c2)n1,-2,0
O=C(NCc1ccc2c(c1)OCO2)c1nnc2n(c1=O)CCN2c1ccc(F)cc1,-1,1
CC(C)(C)n1nc2c(c1NC(=O)COc1ccc(Cl)cc1Cl)CSC2,13,-3
COCCOC(=O)C1=C(C)OC(N)=C(C#N)C1c1ccc(Cl)cc1 (centres undefined),21,6
COc1nn(-c2nc(-c3ccccc3)cc(C(F)(F)F)n2)c(C)c1[N+](=O)[O-],-1,0
COc1ccc(/C=C2/N=C(c3ccccc3)OC2=O)cc1OC,27,3

# Screens deposited in PubChem by University of Kansas High Throughput Screening Laboratory.
